Experimental data: PubChem BioAssay (NCATS)
Results filed as inconclusive are left out. Entries that show only a call come without a potency. Calls of active or inactive are those of the source. Unless noted, the call rests on the fitted dose curve.

Key:
[1] = qHTS for Inhibitors of the Functional Ribonucleoprotein Complex (vRNP) of Lassa (LASV) Arenavirus: Viability assay - alamar blue signal for LASV Primary Screen (AID 1347083; calls by dose curve; tested in HEK293 reporter line; further: nearly all actives have a fitted effect of over 80% in size; further: potency means the concentration at half of the fitted maximal effect)
[2] = qHTS for Inhibitors of the Functional Ribonucleoprotein Complex (vRNP) of Lymphocytic Choriomeningitis Arenaviruses (LCMV): Viability assay - alamar blue signal for LCMV Primary Screen (AID 1347085; calls by dose curve; tested in HEK293 reporter line; further: nearly all actives have a fitted effect of over 80% in size; further: potency means the concentration at half of the fitted maximal effect)
[3] = target: Nucleoprotein (Lymphocytic choriomeningitis virus (strain Armstrong)) (UniProt P09992); assay: qHTS for Inhibitors of the Functional Ribonucleoprotein Complex (vRNP) of Lymphocytic Choriomeningitis Arenaviruses (LCMV): LCMV Primary Screen - GLuc reporter signal (AID 1347086); further: nearly all actives have a fitted effect of over 70% in size; further: potency means the concentration at half of the fitted maximal effect
[4] = qHTS for Inhibitors of the Functional Ribonucleoprotein Complex (vRNP) of Lassa (LASV) Arenavirus: LASV Primary Screen - GLuc reporter signal (AID 1347082; calls by dose curve; tested in HEK293 reporter line; further: series mostly up to about 57 µM; nearly all actives have a fitted effect of over 60% in size)

Sequence of Nucleoprotein (Lymphocytic choriomeningitis virus (strain Armstrong)) (P09992 whole entry, looked up): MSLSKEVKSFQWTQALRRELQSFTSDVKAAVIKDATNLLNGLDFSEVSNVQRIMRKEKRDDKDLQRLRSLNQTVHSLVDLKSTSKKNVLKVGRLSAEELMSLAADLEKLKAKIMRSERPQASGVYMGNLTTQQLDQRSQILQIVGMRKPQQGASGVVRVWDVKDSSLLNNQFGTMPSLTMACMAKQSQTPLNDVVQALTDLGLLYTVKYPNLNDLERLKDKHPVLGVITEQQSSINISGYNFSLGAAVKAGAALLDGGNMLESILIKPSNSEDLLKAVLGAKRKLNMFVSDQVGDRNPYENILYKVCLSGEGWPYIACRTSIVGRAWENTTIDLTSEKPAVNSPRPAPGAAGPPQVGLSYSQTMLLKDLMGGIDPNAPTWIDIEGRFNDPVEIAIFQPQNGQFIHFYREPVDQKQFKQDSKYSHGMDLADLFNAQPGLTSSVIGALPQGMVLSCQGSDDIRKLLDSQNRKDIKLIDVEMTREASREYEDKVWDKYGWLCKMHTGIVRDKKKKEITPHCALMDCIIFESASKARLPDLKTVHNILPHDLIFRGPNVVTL

SMILES	Potency [1]	Potency [2]	Potency [3]	Potency [4]
COc1cccc2c1C(=O)c1c(O)c3c(c(O)c1C2=O)C[C@@](O)(C(=O)CO)C[C@@H]3O[C@H]1C[C@H](N)[C@@H](O)[C@H](C)O1	1.09 µM (active)	1.09 µM (active)	1.37 µM (active)	
CN(C)C(=O)Oc1ccc[n+](C)c1	inactive	inactive	inactive	inactive
O=C(Nc1cccc2c(=O)cc(-c3nn[nH]n3)oc12)c1ccc(OCCCCc2ccccc2)cc1	30.6 µM (active)			
COc1cc(C)nc(-n2nc(C)cc2OC)n1	inactive		inactive	inactive
O=C(O)Cc1ccc(-c2ccccc2)cc1	inactive		inactive	inactive
CCCCOC(=O)c1ccc(N)cc1		inactive	inactive	inactive
COCC(=O)Nc1c(I)c(C(=O)NCC(O)CO)c(I)c(C(=O)N(C)CC(O)CO)c1I (centres undefined)		inactive	inactive	inactive
Cc1ccccc1C(=O)Nc1ccc(C(=O)N2CCCC(N(C)C)c3ccccc32)cc1 (centres undefined)			inactive	inactive
CN(C)C(=O)COC(=O)Cc1ccc(OC(=O)c2ccc(N=C(N)N)cc2)cc1			inactive	inactive
CC(C)COC(=O)c1ccc(N)cc1	inactive	inactive	inactive	inactive
COc1cc([C@@H]2c3cc4c(cc3[C@@H](O[C@@H]3O[C@@H]5CO[C@@H](c6cccs6)O[C@@H]5[C@H](O)[C@@H]3O)[C@H]3COC(=O)[C@H]23)OCO4)cc(OC)c1O	1.22 µM (active)	1.72 µM (active)		
COc1cc(C(=O)NS(=O)(=O)c2ccccc2C)ccc1Cc1cn(C)c2ccc(NC(=O)OC3CCCC3)cc12	inactive		inactive	inactive
Nc1cc(C(Cl)=C(Cl)Cl)c(S(N)(=O)=O)cc1S(N)(=O)=O	inactive		inactive	inactive
CC(C)Cc1ccc(C(C)C(=O)O)cc1 (centres undefined)	inactive		inactive	inactive
